The source of these data is PubChem BioAssay.

Test [1] has as its target Albumin (Bos taurus) (UniProt P02769). The experiment in a line: bovine serum albumin binders on microarray, profiling panel, artefact control for SMM control protein annotation, biochemical, small-molecule microarray, Alexa647 label, 635/667 nm fluorescence (AID 1118).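 Note: score merges 667 nm emission intensity and signal-to-noise per printed compound spot.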 The note with it: BSA-A647 binding, fluorescence 635 nm, higher = more signal.
Test [2] can be described thus: small-molecule microarray binders of probe aXIP, primary screen, biochemical, NeuroSMM set, 635/667 nm fluorescence (AID 1119).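 Note: probe is the protein aXip251-270 applied at 1 µg/mL to compound-printed slides; binding of probe to printed compounds measured as 667 nm fluorescence plus signal to noise.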 The note with it: higher = more signal, called active from +8 up or from −8 down.
The nature of test [3]: small-molecule binders of probe aNOTCH3, primary screen, biochemical, small-molecule microarray, 635/667 nm fluorescence (AID 1120).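 Note: probe is a biotin-tagged antibody raised against NOTCH3 rather than NOTCH3 protein; score merges spot fluorescence near 667 nm with spot signal to noise.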 The note with it: higher = more signal.
Test [4] in a line: small-molecule binders of probe aNOTCH2, primary screen, biochemical, small-molecule microarray, 635/667 nm fluorescence (AID 1121).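 Note: score merges feature fluorescence read at 667 nm with its signal to noise.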 The note with it: higher = more signal.
The target of test [5] is Carbonic anhydrase 2 (Homo sapiens) (UniProt P00918). The experiment in a line: CAII small-molecule binders, profiling panel, biochemical, small-molecule microarray, Alexa647-labelled CAII (AID 1122). The note with it: CAII-A647 binding fluorescence, higher = more signal.
The nature of test [6]: COS7 lysate on small-molecule microarray, probe aHis, 635 nm (AID 1123).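 Note: z-score combines 667nm fluorescence intensity with signal-to-noise per printed compound spot.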 The note with it: COS7 cell lysate, fluorescence, higher = more signal.
Test [7] is described as follows: compound binding in COS7 lysate, probe aLAP1, primary screen, cell lysate, small-molecule microarray (AID 1124).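 Note: lysate comes from COS7 cells expressing LAP1 and is applied at 0.3 µg/mL; score merges spot fluorescence near 667 nm with signal-to-noise over triplicate slides.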 The note with it: probe aLAP1, fluorescence, higher = more signal.
For test [8], the system named is Sam68 (KHDRBS1). The experiment in a line: Sam68 small-molecule binders, primary screen, biochemical, small-molecule microarray, 635 nm fluorescence (AID 1125).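 Note: score merges 667 nm channel intensity with signal to noise over triplicate slides.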 The note with it: small-molecule microarray binding, higher = more signal.
The subject of test [9] is Chordin-like protein 2 (CHRDL2). The experiment in a line: CHRDL2 small-molecule binders, primary screen, biochemical, small-molecule microarray, 635 nm fluorescence (AID 1126).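 Note: printed compound slides probed with Chrdl2 protein at 4 µg/mL for 1 h at 4 C; score merges 667 nm emission intensity with signal to noise over three replicate slides.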 The note with it: small-molecule microarray binding, fluorescence 635 nm; higher = more signal.
The target in test [10] is Concanavalin-A (Canavalia ensiformis) (UniProt P02866). Description: ConA small-molecule binders, primary screen, artefact control for SMM control protein annotation, biochemical, small-molecule microarray, Alexa647 label, 635 nm (AID 1127).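 Note: z combines 667 nm emission intensity with signal-to-noise across three replicate slides.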 The note with it: ConA-A647 binding fluorescence, higher = more signal.
The nature of test [11]: anti-His antibody binders, primary screen, artefact control for SMM control protein annotation, biochemical, small-molecule microarray, 635 nm fluorescence (AID 1128).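 Note: score merges feature fluorescence with signal-to-noise for each printed compound spot.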 The note with it: anti-His Alexa647 antibody binding, higher = more signal.
For test [12], the system named is Human papillomavirus type 1a E7 protein (residues 1-88). Description: HPV1a E7 small-molecule binders, primary screen, biochemical, small-molecule microarray, residues 1-88, 635 nm (AID 1129). The note with it: small-molecule microarray binding, fluorescence 635 nm; higher = more signal.
Test [13] has as its target Focal adhesion kinase 1 (Homo sapiens) (UniProt Q05397). The experiment in a line: small-molecule microarray binders of FAK, primary screen, biochemical, 635/667 nm fluorescence, BSA, DTT (AID 1130).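 Note: composite of spot emission at 667 nm and signal to noise over triplicate slides.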 The note with it: PTK2 binding, 635 nm fluorescence, higher = more signal.
The subject of test [14] is Fibrinogen (Alexa647-labelled). Description: fibrinogen binders on compound microarrays, profiling panel, artefact control for SMM control-protein annotation, biochemical, small-molecule microarray, 635/667 nm fluorescence (AID 1131).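 Note: z-score merges 667 nm fluorescence with per-spot signal-to-noise over triplicate slides.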 The note with it: fibrinogen-A647 binding fluorescence, higher = more signal.
The target in test [15] is Follistatin (Homo sapiens) (UniProt P19883). Description: follistatin binders on small-molecule microarrays, primary screen, biochemical, small-molecule microarray, 635/667 nm fluorescence (AID 1132). The note with it: FST binding, 635 nm fluorescence, higher = more signal.
Test [16] addresses Fibroblast growth factor 2 (Homo sapiens) (UniProt P09038). The experiment in a line: FGF2 binders on small-molecule microarrays, primary screen, biochemical, small-molecule microarray, 635/667 nm fluorescence (AID 1133). The note with it: small-molecule microarray binding, FGF2, fluorescence 635/667; higher = more signal.
The nature of test [17]: mitochondrial membrane potential change in A549 cells, profiling panel, cell-based, JC-1 fluorescence, basal, 24 h, 100 nL (AID 1138).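 Note: A549 lung adenocarcinoma cells under basal conditions with no added stimulus; test concentration not given here.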 The note with it: higher = more signal.
The test system of test [18] is Lefty1. The experiment in a line: Lefty1 binders on small-molecule microarrays, primary screen, biochemical, small-molecule microarray, 635/667 nm fluorescence (AID 1139). The note with it: small-molecule microarray binding, fluorescence 635/667; higher = more signal.
Test [19] concerns wheat germ agglutinin (Triticum aestivum), Alexa647-labelled. Description: wheat germ agglutinin binders on compound microarrays, profiling panel, artefact control for SMM control-protein annotation, biochemical, small-molecule microarray, 635/667 nm fluorescence (AID 1140).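 Note: score merges 667 nm feature emission with signal to noise over triplicate slides.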 The note with it: WGA-A647 binding, 635 nm fluorescence, higher = more signal.
Test [20] has as its target Luciferin 4-monooxygenase (Photinus pyralis) (UniProt P08659). Description: firefly luciferase enzyme inhibitors, primary screen, biochemical, luminescence, purified enzyme, 2006 set (AID 1141).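 Note: cell-free assay with purified firefly luciferase at 100 ng per well in PBS; test concentration not given here.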 The note with it: SteadyGlo luminescence, 30 min, higher = more signal, called active from +8 up or from −8 down.

Activity calls are given as the source filed them.

Chain of Fibroblast growth factor 2 (Homo sapiens) (P09038 whole entry, looked up): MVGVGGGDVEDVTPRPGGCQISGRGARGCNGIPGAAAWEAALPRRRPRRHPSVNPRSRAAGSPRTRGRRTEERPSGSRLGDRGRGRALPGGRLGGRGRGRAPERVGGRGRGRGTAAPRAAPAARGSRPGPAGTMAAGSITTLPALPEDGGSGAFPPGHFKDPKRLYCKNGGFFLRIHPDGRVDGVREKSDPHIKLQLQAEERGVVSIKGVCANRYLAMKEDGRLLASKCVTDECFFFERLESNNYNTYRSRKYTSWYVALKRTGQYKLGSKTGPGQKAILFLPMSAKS
Chain of Focal adhesion kinase 1 (Homo sapiens) (Q05397 whole entry, looked up): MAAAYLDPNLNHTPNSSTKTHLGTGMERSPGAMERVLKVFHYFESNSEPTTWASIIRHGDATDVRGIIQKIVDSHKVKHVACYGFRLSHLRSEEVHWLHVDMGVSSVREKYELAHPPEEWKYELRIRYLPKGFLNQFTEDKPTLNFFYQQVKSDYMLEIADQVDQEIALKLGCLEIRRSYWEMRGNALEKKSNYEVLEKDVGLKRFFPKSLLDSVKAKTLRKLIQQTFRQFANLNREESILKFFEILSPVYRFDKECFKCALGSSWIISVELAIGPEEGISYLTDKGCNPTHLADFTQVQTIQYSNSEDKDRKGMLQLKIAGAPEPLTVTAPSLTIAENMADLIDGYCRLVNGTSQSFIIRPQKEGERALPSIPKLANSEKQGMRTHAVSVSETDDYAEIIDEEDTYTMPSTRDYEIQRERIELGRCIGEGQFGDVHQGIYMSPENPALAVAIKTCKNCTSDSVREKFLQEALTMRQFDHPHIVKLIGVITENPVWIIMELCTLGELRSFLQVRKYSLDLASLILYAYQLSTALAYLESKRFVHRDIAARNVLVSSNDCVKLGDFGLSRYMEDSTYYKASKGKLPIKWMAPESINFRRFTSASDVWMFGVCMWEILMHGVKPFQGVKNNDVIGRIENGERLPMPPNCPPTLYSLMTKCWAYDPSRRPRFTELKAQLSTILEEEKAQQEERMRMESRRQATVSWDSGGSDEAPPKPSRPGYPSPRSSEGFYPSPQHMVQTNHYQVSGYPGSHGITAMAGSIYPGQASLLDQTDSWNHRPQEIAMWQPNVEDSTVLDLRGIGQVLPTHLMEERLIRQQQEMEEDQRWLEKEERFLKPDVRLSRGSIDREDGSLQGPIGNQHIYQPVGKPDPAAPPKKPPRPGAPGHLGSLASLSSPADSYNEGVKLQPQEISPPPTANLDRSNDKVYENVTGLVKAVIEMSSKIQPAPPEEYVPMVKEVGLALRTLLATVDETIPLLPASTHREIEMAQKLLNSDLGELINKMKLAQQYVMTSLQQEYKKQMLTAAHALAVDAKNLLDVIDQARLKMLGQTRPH
Chain of Follistatin (Homo sapiens) (P19883 whole entry, looked up): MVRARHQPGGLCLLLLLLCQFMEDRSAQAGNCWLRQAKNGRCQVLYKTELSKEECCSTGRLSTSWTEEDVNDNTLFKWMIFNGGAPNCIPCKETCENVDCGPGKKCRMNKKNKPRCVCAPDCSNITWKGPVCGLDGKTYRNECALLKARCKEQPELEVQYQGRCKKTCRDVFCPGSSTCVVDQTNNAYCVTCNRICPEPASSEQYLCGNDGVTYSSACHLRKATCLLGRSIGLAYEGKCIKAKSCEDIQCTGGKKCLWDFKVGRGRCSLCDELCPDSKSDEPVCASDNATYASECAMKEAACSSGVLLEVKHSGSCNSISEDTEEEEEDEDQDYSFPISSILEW
Chain of Luciferin 4-monooxygenase (Photinus pyralis) (P08659 whole entry, looked up): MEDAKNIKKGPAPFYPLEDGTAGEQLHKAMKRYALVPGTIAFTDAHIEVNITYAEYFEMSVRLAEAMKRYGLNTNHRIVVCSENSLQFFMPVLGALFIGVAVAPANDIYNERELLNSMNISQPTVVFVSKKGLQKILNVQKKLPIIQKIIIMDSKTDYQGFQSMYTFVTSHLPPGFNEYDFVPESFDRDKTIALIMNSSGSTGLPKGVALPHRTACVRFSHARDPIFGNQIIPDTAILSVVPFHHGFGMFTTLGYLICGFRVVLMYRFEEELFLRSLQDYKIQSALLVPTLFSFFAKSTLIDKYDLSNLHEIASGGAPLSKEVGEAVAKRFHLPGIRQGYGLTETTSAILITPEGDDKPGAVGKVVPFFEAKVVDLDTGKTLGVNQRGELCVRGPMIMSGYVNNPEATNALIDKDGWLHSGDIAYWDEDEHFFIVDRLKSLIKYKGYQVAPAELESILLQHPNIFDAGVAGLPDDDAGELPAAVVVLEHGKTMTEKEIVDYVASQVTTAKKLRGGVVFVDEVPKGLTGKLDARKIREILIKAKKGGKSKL
Chain of Albumin (Bos taurus) (P02769 whole entry, looked up): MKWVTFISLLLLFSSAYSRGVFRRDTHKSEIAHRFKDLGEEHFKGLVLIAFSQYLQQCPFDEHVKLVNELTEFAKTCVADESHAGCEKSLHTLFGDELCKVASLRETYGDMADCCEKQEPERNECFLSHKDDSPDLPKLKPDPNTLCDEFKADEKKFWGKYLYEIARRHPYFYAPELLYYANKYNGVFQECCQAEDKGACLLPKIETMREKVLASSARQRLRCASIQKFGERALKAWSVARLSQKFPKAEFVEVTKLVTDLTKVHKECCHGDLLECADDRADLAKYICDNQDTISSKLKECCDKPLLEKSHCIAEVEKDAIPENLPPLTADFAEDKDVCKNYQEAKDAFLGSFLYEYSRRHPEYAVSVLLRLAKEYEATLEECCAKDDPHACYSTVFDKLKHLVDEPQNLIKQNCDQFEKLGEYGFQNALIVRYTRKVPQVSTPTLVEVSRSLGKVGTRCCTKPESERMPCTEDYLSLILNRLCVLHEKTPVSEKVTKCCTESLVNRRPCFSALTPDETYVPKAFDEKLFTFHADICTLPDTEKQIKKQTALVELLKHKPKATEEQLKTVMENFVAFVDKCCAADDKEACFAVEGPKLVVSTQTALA
Chain of Concanavalin-A (Canavalia ensiformis) (P02866 whole entry, looked up): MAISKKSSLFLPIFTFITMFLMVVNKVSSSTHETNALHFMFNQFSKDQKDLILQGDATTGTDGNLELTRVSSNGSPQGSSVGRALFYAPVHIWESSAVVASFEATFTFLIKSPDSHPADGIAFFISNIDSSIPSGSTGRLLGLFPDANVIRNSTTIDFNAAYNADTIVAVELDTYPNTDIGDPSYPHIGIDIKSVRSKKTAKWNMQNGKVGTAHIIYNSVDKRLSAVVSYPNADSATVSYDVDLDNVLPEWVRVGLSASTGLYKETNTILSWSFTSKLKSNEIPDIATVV

Take `[N-]=[N+]=NCc1ccccc1C[C@@]1(C(=O)N2CCOCC2)N=C(c2ccc(OCCCO)cc2)O[C@@H]1c1ccccc1`: the composite z-score came out at 0.851 in test [1]; 0.056 in [3]; 0.0012 in test [4]; 0.617 in [5]; 2.92 in [6]; 0.491 in test [7]. Moreover, the composite z-score is 1.11 in test [8]; -0.577 in [9]; 1.08 in test [10]; 3.12 in test [11]; 1.18 in test [12]; 0.406 in [13]. Also, the composite z-score in test [14] was 0.884; in test [15], 0.734; in test [16], 0.399; in test [18], -0.379; in test [19], 0.529. Moreover, the composite Z-score in [2] is 0.879 (inactive). Also, the values for the z-score in test [17] and in test [20] were -0.667 and -0.469 (inactive), respectively.

For `COc1ccc(CCNC(=O)[C@@H]2c3ccccc3C(=O)N(Cc3cc(C(F)(F)F)cc(C(F)(F)F)c3)[C@H]2c2ccc(CO)cc2)cc1`, the composite z-score is -0.329 in [1]; -0.208 in test [3]; -0.149 in test [4]; 0.681 in test [5]; 0.84 in test [6]; 0.566 in test [7]. Moreover, the composite z-score in test [8] was 1.14; in test [9], -0.571; in test [10], 0.425; in [11], 2.15; in [12], 0.102; in [13], -0.152. Moreover, the composite z-score in [14] was 0.629; in test [15] it was 0.255; in [16], -0.258; in [18], -0.297; in test [19], 0.985. The composite Z-score in test [2] was -0.586 (inactive). Also, the figures for the z-score in [17] and in [20] were 1.95 and -1.16 (inactive), respectively.

As to `CCOC(=O)C[C@H]1[C@H](OC(=O)Cc2ccc3c(c2)OCO3)[C@@H](NC(=O)Cc2ccc(OC)cc2)c2cc(OCCCO)ccc2N1C(=O)c1ccc2ccccc2n1`, the composite z-score in test [1] was 0.857; in [3] it was -0.0768; in test [4] it was -0.11; in [5], 0.154; in test [6], 1.15; in test [7] it was 0.199. For the same compound, the composite z-score is 0.489 in test [8]; 0.276 in test [9]; -0.533 in [10]; 0.0036 in test [11]; 0.383 in test [12]; -0.345 in test [13]. The composite z-score was 0.172 in test [14]; 0.147 in test [15]; 0.211 in test [16]; 0.168 in test [18]; -0.119 in test [19]. Moreover, the composite Z-score in test [2] was -0.802 (inactive). Moreover, the z-score is 2.69 in test [17] and -1.7 (inactive) in test [20].

Turning to `[N-]=[N+]=NCc1ccccc1C[C@@]1(C(=O)N2CCCCC2)N=C(c2ccc(OCCCO)cc2)O[C@@H]1c1ccccc1`, the composite z-score in test [1] is 0.901; in test [3], -0.102; in [4] it was -0.299; in [5] it was 0.606; in test [6], 1.28; in test [7] it was -0.0762. For the same compound, the composite z-score is 1.07 in test [8]; -1.27 in test [9]; 0.64 in test [10]; 0.686 in test [11]; 1.12 in test [12]; 0.214 in test [13]. Also, the composite z-score in test [14] is 0.519; in test [15], 0.24; in [16], 0.201; in test [18], -0.693; in test [19], 0.636. The composite Z-score in test [2] is 0.269 (inactive). Besides, the z-score in test [17] is 0.144; in [20], -0.362 (inactive).

Regarding `O=C1N(Cc2ccccc2)c2ccccc2[C@@H]2OC(c3ccc(OCCCO)cc3)=N[C@]12Cc1ccccc1`, the composite z-score is -0.34 in test [1]; -0.0362 in test [3]; -0.0146 in test [4]; 0.607 in test [5]; 2.23 in test [6]; -0.327 in test [7]. For the same compound, the composite z-score came out at 1.3 in test [8]; 0.29 in test [9]; 1.11 in [10]; 0.205 in test [11]; 1.24 in [12]; 0.623 in test [13]. In addition, the composite z-score in [14] was found to be 0.787; in test [15], 1.12; in test [16] it was 1.12; in test [18], 0.183; in [19], 0.849. In test [2], the composite Z-score is -0.296 (inactive). Also, the results for the z-score in test [17] and in test [20] were -1.31 and -3.86 (inactive), respectively.

With `CCCCCCc1nc(C2CC2)cc2c1[Si](C(C)C)(C(C)C)O[C@H]2c1ccccc1`, the composite z-score was -0.948 in test [1]; -0.0647 in test [3]; -0.126 in test [4]; -0.324 in test [5]; -0.724 in test [6]; 0.649 in [7]. In addition, the composite z-score in test [8] was -0.698; in test [9], 0.21; in test [10] it was 0.327; in test [11], -0.523; in test [12], -0.873; in [13] it was 0.0181. The composite z-score in [14] is -0.675; in [15] it was 0.0915; in test [16] it was 0.248; in test [18], 1.05; in test [19], -0.127. For the same compound, the composite Z-score in test [2] was -0.228 (inactive). Also, the z-score in test [17] was -0.911; in [20] it was 0.747 (inactive).

As to `CCCCC(=C=CC[C@@H](O)c1ccccc1OCCO)C[C@@H](O)COCc1ccccc1`, the composite z-score in [1] is 0.338; in [3], -0.281; in [4], -0.148; in test [5], 0.47; in [6], 1.95; in test [7], 0.207. The composite z-score in [8] is 0.471; in test [9], -0.893; in test [10], -0.525; in test [11] it was 0.0168; in test [12], -0.399; in [13], 0.577. The composite z-score came out at 0.479 in test [14]; 0.271 in test [15]; 0.668 in test [16]; 0.0842 in [18]; 0.0771 in test [19]. In addition, the composite Z-score in test [2] was -0.0202 (inactive). For the same compound, the results for the z-score in test [17] and in test [20] were 0.995 and -2.59 (inactive), respectively.

As to `CCC(CC)C(O)C1C=CC2C(=O)N(c3ccccc3)C(=O)C2N1Nc1ccc(C(C)C)cc1` (stereo not given), the composite z-score was 0.682 in test [1]; 0.213 in test [3]; 0.197 in [4]; 0.691 in test [5]; 2.24 in [6]; 0.359 in [7]. The composite z-score is 1.3 in test [8]; -0.0149 in test [9]; 0.922 in test [10]; 0.489 in [11]; 1.22 in test [12]; 0.902 in [13]. In addition, the composite z-score in test [14] came to 0.978; in test [15], 1.01; in test [16], 0.524; in [18] it was 0.0342; in test [19], 1.08. In addition, the composite Z-score in test [2] was 0.15 (inactive). In addition, the z-score is -0.202 in test [17] and -1.58 (inactive) in test [20].
